Bioassay records: PubChem, several laboratories
JNK3 inh: JNK3 kinase activity inhibitors, primary screen, biochemical, human, purified enzyme; AID 746, 2007; inhibition, % at 8 µM; Mitogen-activated protein kinase 10 (Homo sapiens), P53779; HTS; 0.61% of 60,000 active; in the data active = inhibition above about 17%
FXIIa mix inh: human factor XIIa inhibitors, primary screen, biochemical, pooled compound mixtures, fluorogenic substrate; inhibition, % at 5 µM; purified FXIIa; 0.2% of 62,000 active; Coagulation factor XII (Homo sapiens), P00748
Target sequence (P00748 20-372 limits assumed): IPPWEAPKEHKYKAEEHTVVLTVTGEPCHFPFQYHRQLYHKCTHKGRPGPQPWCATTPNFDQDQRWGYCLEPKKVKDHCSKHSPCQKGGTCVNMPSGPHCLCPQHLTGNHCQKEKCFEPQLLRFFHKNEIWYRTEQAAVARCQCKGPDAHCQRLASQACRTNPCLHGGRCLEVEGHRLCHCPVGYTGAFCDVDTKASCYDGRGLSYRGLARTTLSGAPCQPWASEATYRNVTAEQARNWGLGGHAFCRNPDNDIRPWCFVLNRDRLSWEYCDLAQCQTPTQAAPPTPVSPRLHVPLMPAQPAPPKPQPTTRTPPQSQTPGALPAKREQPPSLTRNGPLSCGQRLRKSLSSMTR
Target sequence (P00748 373-615 limits assumed): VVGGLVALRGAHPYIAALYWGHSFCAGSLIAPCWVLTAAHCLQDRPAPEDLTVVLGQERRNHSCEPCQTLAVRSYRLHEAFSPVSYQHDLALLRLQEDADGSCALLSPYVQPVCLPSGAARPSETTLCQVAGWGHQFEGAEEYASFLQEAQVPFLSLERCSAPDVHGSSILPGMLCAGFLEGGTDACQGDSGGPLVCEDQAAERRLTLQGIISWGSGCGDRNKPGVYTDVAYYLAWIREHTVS
FXIa mix inh: FXIa protease inhibitors in compound pools, primary screen, biochemical, 10-compound mixtures | Coagulation factor XI (Homo sapiens), P03951 | purified FXIa, fluorogenic substrate, pooled mixtures | inhibition, % at 5 µM | 0.19% of 62,000 active;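 also: each value is inhibition by a whole ten-compound pool holding the compound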
HER2 expr 66K: inhibitors of Her2 protein expression, primary screen, SKBR-3 cells, AlphaScreen, 66K library; HER2 level % of control, % at 10 µM; 0.69% of 65,000 active; Receptor tyrosine-protein kinase erbB-2 (Homo sapiens), P04626; AID 645, 2007; SKBR-3 HER2 protein level, 18-24 h; hits give low values;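 active = HER2 level under 5% of the carrier-only control; inconclusive = no clear call, values can overlap the other calls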;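 also: lower value means stronger loss of Her2 protein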
M1 antagonist: antagonists of rat M1 muscarinic receptor | Muscarinic acetylcholine receptor M1 (Rattus norvegicus), P08482 | CHO-M1 cells, Fluo-4 calcium, ACh EC80 antagonist mode; hits give low values | B-score at 10 µM | 3.4% of 64,000 active | AID 628, 2007;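 active = calcium fluorescence response, raw or row-and-column corrected B-score, differing from the plate sample mean either way at a set confidence level, mostly lower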
M1 agonist: M1 muscarinic receptor agonists, primary screen, CHO-M1 cells, Fluo-4 calcium, agonist mode; AID 626, 2007; Muscarinic acetylcholine receptor M1; B-score at 10 µM; Fluo-4 calcium fluorescence; hits give high values; 3% of 64,000 active;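 active = fluorescence rise, raw or as B-score row- and column-corrected plate score, outside the 99.7% band of its plate's samples, either direction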
M1 agonist conf: rat M1 muscarinic receptor agonists, confirmation, CHO-M1 cells, Fluo-4 calcium, duplicate retest | 19% of 1,700 active | AID 1488, 2009 | Fluo-4 calcium fluorescence, agonist mode; actives lie on both sides | shares compounds with M1 agonist | fluorescence change (max-min) at 10 µM;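 active = fluorescence change differs from the solvent-only DMSO control mean at a set confidence level in both duplicate runs; inconclusive = differs from solvent-only control mean in just one of two runs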;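 also: an EC20 dose of acetylcholine follows compound addition during the same imaging run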
M4 ag counter: agonist activity at rat M4 receptor, confirmation, counter-screen for M1 allosteric modulator project, cell-based, agonist mode. shares compounds with M1 agonist. CHO M4/Gqi5 cells, Fluo-4 calcium fluorescence; actives lie on both sides. fluorescence change (max-min) at 10 µM. 9% of 1,700 active;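 active = fluorescence change differing from the plate's solvent-only control wells at 99.7% confidence in both duplicates, whether higher or lower; inconclusive = differs from solvent controls in only one of two duplicates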
Hits are given with their value; n = inactive; u = inconclusive; x = no result given. Shown are actives, neighbours in structure and some others; about 6.9% of the full set was active somewhere. Rule as the data show it, unless noted: active = inhibition above about 20% (passing the limit was not always enough); inactive = the rest.

SMILES	JNK3 inh	FXIIa mix inh	FXIa mix inh	HER2 expr 66K	M1 antagonist	M1 agonist	M1 agonist conf	M4 ag counter
O=C(CCn1nc(-c2ccccc2)ccc1=O)N1CCN(c2ccccn2)CC1	n	n	n	n	n	3.92	n	n
Cc1cc(C)n(-c2ncnc3sc(C)c(C)c23)n1	n	x	x	n	n	4.95	n	n
CCSC1(SCC)N=C(N)C2(C#N)C(c3ccccc3)NC3=C(CCC3)C12C#N (stereo not given)	n	n	n	n	n	n	x	x
CCn1nnnc1NCc1cccn1C	n	n	n	n	n	n	x	x
CCOC(=O)N1CCN(C(=O)CS(=O)(=O)c2cn(Cc3ccc(F)cc3)c3ccccc23)CC1	n	n	n	n	n	n	x	x
CCOC(=O)c1cc(C(O)(C(F)(F)F)C(F)(F)F)c(/N=C/N(C)C)o1	x	n	n	n	n	n	x	x
CCS(=O)(=O)c1ccc(O)c(N2C(=O)C3C4C=CC(C4)C3C2=O)c1 (stereo not given)	n	x	x	n	n	n	x	x
O=C(NCCCN1CCCCC1)C1CCC(=O)N1CCc1ccccc1 (stereo not given)	n	n	n	n	n	n	x	x
O=C(CSc1nnc(Cn2nnc3ccccc32)o1)N(Cc1ccc(F)cc1)c1ccccc1	n	n	n	n	n	6.2	-34	n
CCOC(=O)N1CCN(C(=O)C2CCN(C(=O)c3cc4sccc4n3CC)CC2)CC1	n	n	n	n	n	3.8	n	n
CC1(C)Cc2ccccc2-c2nc(NCCO)n(-c3ccccc3)c(=O)c21	n	n	n	n	n	n	x	x
N#Cc1nc(COc2ccc(F)cc2)oc1N1CCC(Cc2ccccc2)CC1	n	x	x	n	n	9.3	n	n
O=C(CSCc1nc2ccccc2[nH]1)N1CCN(c2cccc(Cl)c2)CC1	n	n	n	n	n	7.96	n	n
CCOc1ccc2nc(NC(=O)CS(=O)(=O)c3ccccc3)sc2c1	n	n	n	n	n	2.2	n	n
N=c1n(CCN2CCCC2)c2ccccc2n1CC(O)c1ccco1 (stereo not given)	n	n	n	n	n	n	x	x
Cc1ccc(C)c(N2CCN(C(=O)c3ccc(CS(=O)(=O)c4ccccc4C)o3)CC2)c1	n	n	n	n	n	2.82	n	n
COc1ccccc1-c1cc(C(F)(F)F)nc(N2CCN(c3ccccc3)CC2)n1	x	n	n	n	n	n	x	x
CCOc1ccc(S(=O)(=O)N2CCCCC2)c2ccccc12	n	n	n	n	n	n	x	x
O=C(Nc1ccc(SC(F)F)cc1)c1ccc2nccnc2c1	n	n	n	n	-0.934	3.84	n	n
Cc1ccc(S(=O)(=O)N2CCC(C(=O)N[C@@H](Cc3ccccc3)C(=O)O)CC2)cc1	n	n	n	n	n	1.6	n	u
O=C(CCn1nc(-c2ccccc2)ccc1=O)N1CCOCC1	n	n	n	n	n	n	x	x
CCn1c(SCC(=O)N(Cc2ccccc2)C2CCS(=O)(=O)C2)nc2ccccc2c1=O (stereo not given)	n	n	n	n	n	n	x	x
CCOc1ccc(OCC)c(NC(=O)CSc2nc3cccnc3n2C)c1	x	n	n	n	n	n	x	x
CCOc1ccccc1NC(=O)c1cccc(NC(=O)c2ccco2)c1	n	n	n	n	n	5.6	n	n
COc1ccc(Cl)c(NC(=O)NCCN2CCN(c3ccccc3)CC2)c1	n	n	n	n	n	2.32	-28.2	n
SMILES	JNK3 inh	FXIIa mix inh	FXIa mix inh	HER2 expr 66K	M1 antagonist	M1 agonist	M1 agonist conf	M4 ag counter
CCc1ccc(NC(=O)CNS(=O)(=O)c2c(C)noc2C)cc1	n	n	n	n	n	n	x	x
CCOc1ccc(OCc2ccc(C(=O)OCc3ccccn3)o2)cc1	n	n	n	n	x	x	x	x
COCCCn1c(=NC(=O)c2ccncc2)c(C#N)cc2c(=O)n3cccc(C)c3nc21	n	n	n	n	n	129	469	363
COc1ccc(S(=O)(=O)N(CC(=O)NC2CC2)C2CCCCC2)cc1Cl	n	n	n	n	n	n	x	x
COc1cc(NC(=O)c2ccccc2Cl)c(OC)cc1NC(=O)CN1CCOCC1	n	n	n	n	n	n	x	x
COC(=O)CSc1cc(SCC(=O)OC)c(C#N)c(SCC(=O)OC)c1	n	n	n	2.9	n	9.5	n	-63.9
C=C(C)Cn1c(=O)c2c(nc3n2CCN3c2cccc(Cl)c2C)n(C)c1=O	n	n	n	n	n	3	n	n
CS(=O)(=O)N1CCc2cc(S(=O)(=O)Nc3ccc4c(c3)OCCO4)ccc21	n	x	x	n	n	1.82	n	n
Cc1ccc(-c2nnc(N3CCN(C(=O)CN4C(=O)c5ccccc5C4=O)CC3)c3ccccc23)cc1	n	n	n	n	n	n	x	x
COc1ccc(N(CC(=O)NC2CCCC2)C(=O)Cn2nnc(-c3ccc(C)cc3)n2)cc1OC	n	n	n	n	n	13	u	n
CCN1C(=O)c2cccc3c(NC(=O)c4ccc5c(c4)OCCO5)ccc1c23	n	n	n	n	n	8.95	n	134
COc1ccc(OC)c(CN2CCN(C(=O)c3cccs3)CC2)c1	n	n	n	n	n	15.5	n	u
O=S(=O)(c1ccc(Cl)c(C(F)(F)F)c1)N1CCN(CC(O)COCC2CCCO2)CC1 (stereo not given)	n	n	n	n	n	n	x	x
CCOc1ccccc1NC(=O)CN(c1cc(C)cc(C)c1)S(=O)(=O)c1c(C)noc1C	n	n	n	n	n	20	n	n
Cc1ccc(NC(=O)N2CCCC2C(=O)NCCc2ccccc2)cc1 (stereo not given)	n	n	n	n	n	n	x	x
C=CCc1cccc2cc(C(=O)N(C)C)c(=O)oc12	n	n	n	n	n	n	x	x
CSc1nc2[nH]c3c(c2c2ncnn12)CCCC3	n	x	x	n	n	8.1	u	n
CCc1ccc(-c2nc(CSCC(=O)N3CCN(c4ccccn4)CC3)c(C)o2)cc1	n	x	x	n	n	4.62	n	u
O=c1c2ccccc2nc2n1CC/C2=C/N1CCN(c2cccc(C(F)(F)F)c2)CC1	n	n	n	n	n	n	x	x
Cc1cccc(-c2nc(CSCC(=O)N3CCN(Cc4ccc5c(c4)OCO5)CC3)c(C)o2)c1	n	n	n	n	-4	5.71	n	u
O=S(=O)(c1cccs1)N1CCCc2ccccc21	n	n	n	n	n	n	x	x
